Most compounds without a hit are left out; they make up all but 1.7% or so of the library.
MIN6 prolif = inducers of beta-cell replication in MIN6 cells; AID 2380; MIN6 cells proliferation, ATPlite luminescence, 48 h; cells starved in 0.2% serum; 100% = growth in 10% serum; proliferation, % at 10 µM; 330,000 tested, 0.29% active;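 active = compounds whose signal lies at least 3.5 SD above the mean of all wells on their plate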;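 note: 0% = DMSO-treated cells in low-serum medium and 100% = 10% serum control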
HTR5A inv ctr = counter-screen for OPRM1-OPRD1 inverse agonists: human HTR5A inverse agonism; P47898; AID 504634; HTR5A cell line, luminescence; inhibition, % at 9.3 µM; 340,000 tested, 0.083% active; in the data active = inhibition mostly above about 23%, no sharp cut-off; inactive = mostly below about 18%;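 note: 0% = cells with DMSO and 100% = no-cell wells with DMSO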
Target sequence (P47898 whole entry, looked up): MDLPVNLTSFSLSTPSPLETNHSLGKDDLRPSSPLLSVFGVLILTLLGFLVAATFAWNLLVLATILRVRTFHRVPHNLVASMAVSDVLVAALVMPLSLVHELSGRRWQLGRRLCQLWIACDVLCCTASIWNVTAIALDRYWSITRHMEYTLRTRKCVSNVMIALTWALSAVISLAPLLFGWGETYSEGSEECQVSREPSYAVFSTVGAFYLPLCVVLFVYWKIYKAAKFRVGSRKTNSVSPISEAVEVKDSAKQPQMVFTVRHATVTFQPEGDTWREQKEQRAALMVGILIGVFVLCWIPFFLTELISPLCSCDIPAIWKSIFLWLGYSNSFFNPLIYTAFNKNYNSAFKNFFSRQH
V-ATPase pH = alters yeast V-ATPase proton transport | S. cerevisiae, pHLuorin cytosolic pH fluorescence | 350,000 tested, 0.37% active | response, % at 10 µM; in the data active = response mostly above about 7.3%, no sharp cut-off; inactive = mostly below about 5.4%; note: actives read high
HTR5A ag ctr = HTR5A agonism, opioid heterodimer counter-screen; P47898; HTR5A agonist assay, luminescence, cell-based; activation, % at 9.3 µM; 340,000 tested, 0.61% active; AID 504692; in the data active = activation mostly above about 9.5%, no sharp cut-off; inactive = mostly below about 7.6%;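 note: 0% = cells with vehicle only and 100% = reference agonist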
OPRM1-OPRD1 inv = mu-delta opioid heterodimer inverse agonism; P35372+P41143; cell-based MOR-DOR heterodimer luminescence; inhibition, % at 9.3 µM; 340,000 tested, 0.21% active; AID 504357; in the data active = inhibition above about 22%, passing the limit was not always enough;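 note: 0% = cells with DMSO and 100% = wells without cells with DMSO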
MOR-DOR ag-1 = OPRM1-OPRD1 heterodimerization agonism | activation, % at 9.3 µM | AID 504326 | 340,000 tested, 0.3% active | cells, luminescence;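 note: 0% = vehicle-treated cells and 100% = reference agonist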
MOR-DOR ag-2 = opioid heterodimer agonism, HTR5A counter-screen; U2OS counter-screen cells, complementation luminescence, 3 h; AID 504913; shares compounds with HTR5A ag ctr; activation, % at 9.3 µM; 800 tested, 13% active
HTR5A ag conf = confirmation of human HTR5A agonists | shares compounds with HTR5A ag ctr | HTR5A agonist cell assay, luminescence | activation, % at 9.3 µM | 800 tested, 17% active; in the data active = activation above about 17%;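 note: 0% = cells with vehicle only and 100% = full reference agonist response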
Active calls of the source: *; nt = no result shown; ! = not confirmed by another sample. Cut-off read from the data, not from the text of the source, unless noted: active = activation above about 18%; inactive = the rest.

SMILES | MIN6 prolif | HTR5A inv ctr | V-ATPase pH | HTR5A ag ctr | OPRM1-OPRD1 inv | MOR-DOR ag-1 | MOR-DOR ag-2 | HTR5A ag conf
CCc1ccc2[nH]c(=O)c(CN(Cc3ccc4c(c3)OCO4)Cc3nnnn3C3CCCC3)cc2c1 | -4.4 | 2.9 | 0.1 | 18.5* | -48.4 | 8.4 | 6.3 | 1.9
NS(=O)(=O)c1ccc(CNS(=O)(=O)c2ccc3ccccc3c2)cc1 | -2.1 | 4.8 | 3.0 | -4.6 | 20.6 | -3.7 | nt | nt
COc1ccc(Cn2c(C)nc3oc4cc(OC)ccc4c(=O)c3c2=O)cc1 | nt | -19.5 | 0.1 | 16.2* | 9.6 | -1.8 | 327.2* | 3.3
CCn1c(NC(=O)c2cccc(Cn3cc(Cl)cn3)c2)nc2ccccc21 | -6.1 | -50.9 | 1.6 | 19.7* | 0.2 | 0.0 | 6.4 | 11.7
CC(NC(=O)c1ccco1)c1ccc2c(c1)OCCO2 (stereo not drawn) | -2.2 | -14.3 | -0.6 | 15.4* | 0.3 | -0.1 | 1.9 | -2.9
O=C(/C=C/c1cccc(F)c1)OCC(=O)N1CCc2ccccc21 | -3.9 | -46.1 | 1.4 | 18.1* | -5.2 | 1.3 | 1.1 | -1.0
COc1cccc(CN(CC(=O)NCC2CCCO2)C(=O)CNS(=O)(=O)c2ccccc2)c1 (stereo not drawn) | -0.2 | -8.8 | -1.2 | -3.8 | 10.7 | -1.9 | nt | nt
CCc1ccc(C(=O)Cn2ccsc2=N)cc1 | -5.7 | -13.8 | 3.2 | 3.8 | 15.1 | -2.9 | nt | nt
CCOC(=O)C(=CNc1cc(OC)ccc1-n1cccc1)C(=O)OCC | 2.6 | -42.8 | 0.1 | 16.5* | -13.1 | 2.6 | 0.5 | 5.1
CNC(=O)C[C@H]1C(=O)N(c2ccccc2)C[C@@H]1CSC | nt | nt | -0.2 | nt | nt | nt | nt | nt
COc1cccc2cc(CC(=O)c3ccc(C)cc3C)c(=O)oc12 | -2.2 | -6.7 | 0.4 | 1.7 | -5.9 | 1.2 | nt | nt
COc1ccc(O)c(CN2CCC(n3nccc3NC(=O)CCOc3ccccc3)CC2)c1 | -0.9 | 1.5 | -4.6 | 0.3 | 4.6 | -1.4 | nt | nt
COc1ccc(S(=O)(=O)N2CCCCCC2)cc1NC(=O)CCCOc1ccccc1 | -4.2 | 17.4 | -2.8 | -7.0 | 21.0 | -4.9 | nt | nt
Cc1ccc(NC(=O)c2cc(S(=O)(=O)N3CCCCC3)c[nH]2)cc1F | 0.7 | -23.5 | -5.4 | 9.1 | -15.1 | 2.7 | nt | nt
O=C(NCCc1c[nH]c2ccccc12)C(=O)NCC1OCCN1S(=O)(=O)c1ccccc1 (stereo not drawn) | -0.3 | -65.0 | -1.0 | 35.9* | 12.2 | -2.5 | 1.2 | 57.0*
CC(C)Oc1cccc(C(=O)N/N=C/c2ccoc2)c1 | -5.2 | -6.5 | -0.8 | 0.0 | -1.4 | 0.2 | nt | nt
COc1ccc(C(=O)O/N=C(\N)Cc2ccc(Cl)cc2)cc1OC | -3.0 | -10.5 | 0.3 | 25.2* | -59.3 | 10.0 | 6.6 | 6.3
C[C@@H]1CN([C@@H](C)CO)S(=O)(=O)c2ccc(Br)cc2O[C@H]1CN(C)C(=O)C1CCC1 | nt | nt | -1.4 | nt | nt | nt | nt | nt
COC(=O)C1=C(C)N(c2cc(Cl)cc(Cl)c2)C(=O)C1 | -4.8 | 2.3 | 1.7 | 15.3* | -8.0 | 1.3 | 0.3 | -2.2
Cc1ccc(S(=O)(=O)NCc2ccc(N3CCN(C(=O)OC(C)(C)C)CC3)cc2)cc1 | -6.8 | -3.6 | -1.4 | 1.6 | -11.6 | 3.5 | nt | nt
O=C1c2ccccc2C(=O)N1CCc1c[nH]c2ccc(O)cc12 | 3.1 | -100.5 | 2.0 | 23.9* | 9.1 | -1.9 | 2.8 | 4.6
CCc1nnc(NC(=O)CSc2ccc(-c3nc4ccccc4[nH]3)cn2)s1 | -3.8 | 10.9 | -5.3 | -4.2 | -0.9 | 0.1 | nt | nt
CCC(C(=O)Nc1ncn[nH]1)(C(F)(F)F)C(F)(F)F | 0.4 | -12.1 | 3.0 | 18.2* | 4.4 | -0.7 | 0.2 | 0.6
O=C(COc1ccc2c(c1)OCO2)Nc1ccc2c(c1)oc1ccccc12 | -2.2 | -58.2 | -0.6 | 16.0* | -18.1 | 3.4 | 6.2 | 8.2
Brc1ccccc1/C=N/Nc1ccc2ccccc2n1 | 0.0 | -12.5 | -1.6 | -1.7 | -10.1 | 1.8 | nt | nt
SMILES | MIN6 prolif | HTR5A inv ctr | V-ATPase pH | HTR5A ag ctr | OPRM1-OPRD1 inv | MOR-DOR ag-1 | MOR-DOR ag-2 | HTR5A ag conf
COc1ccccc1C(=O)OC1CCCN(C)C1 (stereo not drawn) | -0.2 | -2.4 | 0.5 | 0.7 | 6.9 | -1.5 | nt | nt
COc1ccc(C(CNc2ccc(C(F)(F)F)cn2)N(C)C)cc1OC (stereo not drawn) | 0.0 | -55.9 | -2.9 | 18.8* | -138.5 | 17.2 | -0.1 | -5.4
Cc1cc(=O)[nH]c(N/N=C/c2c[nH]c3ccccc23)n1 | -2.3 | 16.6 | 0.9 | 23.6* | 0.2 | 0.0 | 2.8 | 46.1*
CN1C[C@H](C(=O)N[C@]2(C)O[C@@]3(O)[C@@H]4CCCN4C(=O)[C@H](Cc4ccccc4)N3C2=O)CC2c3cccc4[nH]cc(c34)C[C@H]21 (stereo partly drawn) | -3.7 | -161.8 | 5.3 | 45.3* | -3.4 | 0.6 | -1.5 | 48.2*!
Cc1ccc(C)c(S(=O)(=O)N/N=C/c2ccc(F)cc2)c1 | -2.7 | -45.5 | -1.1 | 15.0* | -3.1 | 0.6 | 4.0 | 6.9
CC(C)C(NC(=O)c1ccc(Cl)cc1)C(=O)NC1=NCCS1 (stereo not drawn) | 0.1 | 7.7 | -5.0 | -2.2 | 15.5 | -3.1 | nt | nt
CCOc1cc(C(=O)OCc2ccc([N+](=O)[O-])cc2)ccc1OCC(=O)N1CCOCC1 | -3.7 | -43.4 | -4.4 | 16.7* | 0.4 | -0.1 | 0.7 | 0.7
COc1ncnc2c1ncn2CCCN1CCN(c2ccccn2)CC1 | nt | nt | -1.2 | nt | nt | nt | nt | nt
Cc1nc(NC(=O)/C=C/c2ccccc2)sc1C(=O)Nc1ccc(Cl)cc1 | -5.5 | -48.9 | -1.7 | 17.1* | -58.5 | 11.6 | 4.1 | 4.2
COc1ccc(C(=O)C2CCCN(C(=O)c3cc(C(C)C)no3)C2)cc1F (stereo not drawn) | -1.0 | -9.9 | -0.3 | -6.2 | 8.2 | -1.2 | nt | nt
COc1ccc(NC(=S)NCCc2c[nH]c3ccc(OC)cc23)c(OC)c1 | -2.2 | -36.4 | -0.2 | 15.7* | -5.9 | 1.0 | 2.2 | 9.9
O=C(NCCc1c[nH]c2ccccc12)C(=O)NCC1OCCN1S(=O)(=O)c1ccc(Cl)cc1 (stereo not drawn) | -1.4 | -41.7 | -2.1 | 3.4 | 1.9 | -0.3 | nt | nt
COc1ccc(C(=O)N/N=C/c2cc(Br)ccc2O)cc1OC | -5.4 | -54.6 | 4.0 | 17.4* | -0.5 | 0.1 | -0.6 | -2.6
CCOc1cccc(-c2nnc3n2N=C(c2cc(OC)ccc2OC)CS3)c1 | -1.2 | -13.1 | -2.1 | -3.6 | 6.9 | -1.3 | nt | nt
Cc1ccc(S(=O)(=O)Cn2nnnc2C(CC(C)C)N2CCN(c3ccccc3)CC2)cc1 (stereo not drawn) | -2.2 | -16.3 | 1.0 | -1.7 | 6.5 | -1.1 | nt | nt
Cc1noc(C)c1NC(=O)Nc1ccc2c(c1)C(=O)N([C@H](C)CO)C[C@H](C)[C@@H](CN(C)C(=O)Nc1ccc3c(c1)OCO3)O2 | 1.2 | -11.3 | -5.8 | 1.7 | 3.8 | -0.7 | nt | nt
Cn1c(=NC(=O)CS(=O)(=O)c2ccccc2)sc2cc([N+](=O)[O-])ccc21 | 0.3 | -6.6 | -2.8 | 2.5 | -19.6 | 2.9 | nt | nt
CCN(CC)c1c(-c2ccccc2)c2cc(C)ccc2[nH]c1=O | -3.2 | -68.5 | -2.7 | 26.6* | -12.0 | 2.2 | 4.8 | 2.0

Screens as filed in PubChem.
